# From PubChem
# The list is not random: actives were taken first. Their share in the collection is about 1.8%.
# RAD52 inh – blocks human RAD52 DNA annealing; recombinant RAD52 DNA annealing, FRET fluorescence; inhibition, % at 18.7 µM; 360,000 compounds, 0.46% hits; AID 651710;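 active = every replicate showing at least 50% inhibition; inconclusive = mean inhibition at least 50% but not in every replicate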
# EWS-Fli inh – blocks EWS/Fli oncoprotein-driven transcription; inhibition, % at 12.6 µM; AID 651661; 350,000 compounds, 0.67% hits; A673 NR0B1-luciferase reporter, viability-normalised;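 active = mean inhibition of at least 50% after viability correction, with every replicate also passing that limit; inconclusive = mean reaches 50% but only one of two replicates passes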;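 also: firefly luciferase signal divided by Alamar Blue viability fluorescence both relative to DMSO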
# F508del corr – CFTR F508del correction in bronchial cells. 350,000 compounds, 0.36% hits. activity (quench increase), % at 7.58 µM. CFBE cells, YFP halide quenching; stimulated with forskolin plus potentiator P3; % fluorescence drop versus neutral controls;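 active = mean added fluorescence quench of at least 8% versus neutral control, with both replicates also reaching 8%; inconclusive = only one of the mean or replicate conditions met; inactive = mean below 8% and not both replicates reaching 8%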;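 also: cells transiently co-express mutant CFTR-F508del with the halide-sensitive YFP; corrector assay measuring rescue of mutant channel to the surface after 24 h compound exposure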
# GSIS activator – GLuc luminescence reporter in INS-1E cells, primary screen for activators of glucose-dependent secretion of insulin; INS-1E GLuc reporter insulin secretion, 2-3 h; activation, % at 16.6 µM; 370,000 compounds, 0.61% hits;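 active = lowest replicate activation of at least 40%, so every replicate reaches that level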;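 also: 0% = median of neutral control wells and 100% = median of IBMX positive control wells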
# LGR2 antag – blocks bursicon-induced cAMP signaling via Drosophila LGR2 | inhibition, % at 9.99 µM | HEK293 LGR2, CRE-luciferase, bursicon-stimulated, 4 h | 380,000 compounds, 0.35% hits;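 active = drop in luminescence signal, shown as inhibition above about 50% in the replicate tests, limit read from the data, passing the limit was not always enough; inconclusive = probably only some replicates passing the limit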;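 also: agonist challenge used bursicon conditioned medium at about half maximal strength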
# RAD54 branch – RAD54 (human) branch migration inhibition. 360,000 compounds, 0.14% hits. inhibition, % at 10.4 µM. AID 602329. RAD54 Holliday junction branch migration, FAM/BHQ fluorescence. Q92698;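 active = mean normalized replicate activity at least 40 and at least half of replicates scoring 40 or more; inconclusive = only one of the two criteria met; inactive = mean below 40 and under half of replicates reaching 40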;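 also: 0% = median of neutral control wells and 100% = median of positive control wells; inhibitors cause a drop in the FAM fluorescence signal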
# Target sequence (Q92698 whole entry, looked up): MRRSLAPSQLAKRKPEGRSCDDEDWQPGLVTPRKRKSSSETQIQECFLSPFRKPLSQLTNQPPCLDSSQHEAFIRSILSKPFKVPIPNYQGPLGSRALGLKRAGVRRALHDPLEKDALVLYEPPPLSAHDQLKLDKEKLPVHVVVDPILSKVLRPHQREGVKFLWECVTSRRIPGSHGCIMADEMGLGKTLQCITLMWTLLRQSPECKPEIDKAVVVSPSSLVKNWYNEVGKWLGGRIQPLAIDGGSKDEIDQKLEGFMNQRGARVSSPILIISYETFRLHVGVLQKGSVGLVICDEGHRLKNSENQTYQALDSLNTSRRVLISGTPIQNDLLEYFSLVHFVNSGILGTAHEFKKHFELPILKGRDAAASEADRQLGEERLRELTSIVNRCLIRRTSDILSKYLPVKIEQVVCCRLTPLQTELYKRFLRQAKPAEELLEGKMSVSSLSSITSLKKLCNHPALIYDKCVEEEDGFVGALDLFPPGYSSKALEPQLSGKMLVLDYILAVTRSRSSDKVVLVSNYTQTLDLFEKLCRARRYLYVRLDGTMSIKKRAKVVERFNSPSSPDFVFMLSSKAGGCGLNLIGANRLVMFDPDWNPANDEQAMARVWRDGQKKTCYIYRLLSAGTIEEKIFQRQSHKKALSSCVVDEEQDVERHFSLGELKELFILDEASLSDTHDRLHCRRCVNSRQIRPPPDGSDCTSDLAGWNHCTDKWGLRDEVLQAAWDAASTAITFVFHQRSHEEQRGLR
# Active calls of the source: *; i = inactive; ? = inconclusive; · = no result given; ! = not confirmed by another sample.
SMILES,RAD52 inh,EWS-Fli inh,F508del corr,GSIS activator,LGR2 antag,RAD54 branch
O=C(OCc1ccccc1)N1CCC2CC1c1c(-c3ccc(C(F)(F)F)cc3)cccc12 (centres undefined),-1,11,-2,-1,4,3
O=C(CN1C(=O)c2ccccc2C1=O)NCC1CCCO1 (centres undefined),·,·,·,·,·,0
COc1cc(NC(=O)c2csc(N)n2)cc(C(=O)Nc2cccc(C(F)(F)F)c2)c1,-10,61*,8.0*!,1,-11,-12
COc1ccc(OC)c(Nc2cc(C)nc3ccc(C)cc23)c1,1,57*,12*,37,6,20
CC(=O)N1N=C(c2ccc(Br)cc2)OC1(C)CC(=O)Nc1ccccc1 (centres undefined),·,·,·,57*,9,·
CC/C(O)=C1\C(=O)CC(C)(C)CC1=Nc1ccccc1C,·,·,·,73*,3,·
O=C(NCCN1C(=O)S/C(=C\c2ccc(OC(F)F)cc2)C1=O)c1cnccn1,-32,59*,13*,-5,25,·
CCN1CCN(S(=O)(=O)c2ccc3c4c(cccc24)C(=O)N3CC)CC1,-10,17,0,-1,-26,-11
Cc1ccc(-n2ccc(-c3nn(-c4ccccc4)ccc3=O)n2)cc1,-22,6,-1,45,-3,·
CN1C(=O)C2(OCCCO2)c2ccccc21,-18,-4,0,15,-3,-1
O=C(/C=C/c1ccc([N+](=O)[O-])cc1)c1cccnc1,-17,10,3,-11,-3,1
CCOC(=O)c1cccc(NC(=O)Nc2ccc(OCC)cc2)c1,-15,84*,-1,0,1,·
Cc1cccc(NC(=O)COC(=O)c2ccc3nc(C)c(C)nc3c2)c1,-9,-11,-1,7,11,-4
CCOC(=O)c1cn2nc(N3CCCC3)ccc2n1,1,-51,0,-7,68*,·
CC1C/C(=C\c2cccnc2)C(=O)/C(=C/c2cccnc2)C1 (centres undefined),·,·,·,-21,85*,·
CCCCn1c(N)c(N(CCC(C)C)C(=O)c2c(CC)noc2C)c(=O)[nH]c1=O,-4,-4,-4,19,-10,-14
CCOC(=O)c1nc2sc(C)c(C)c2c(=O)[nH]1,-41,-11,-3,-2,-3,·
O=Cc1c[nH]c2ncccc12,-6,1,-3,-6,3,1
COc1ccc(NC(=O)Nc2cccc3c2O[C@H](CN(C)Cc2ccncc2)[C@H](C)CN([C@@H](C)CO)C3=O)cc1,3,10,3,12,-11,-1
Cc1noc(C)c1NC(=O)N(C)C[C@H]1Oc2c(NC(=O)C3CCCCC3)cccc2C(=O)N([C@H](C)CO)C[C@@H]1C,3,-3,0,41*!,13,-3
O=C(NCC1OCCc2ccccc21)c1ccc(NC(=O)c2ccccc2Cl)cc1 (centres undefined),·,·,·,-10,-6,·
C/C(=N\N1C(=O)c2ccccc2NC1c1ccco1)c1ccccc1O (centres undefined),-9,-28,2,3,8,·
O=C(c1ccc(CSc2nc3ccncc3[nH]2)cc1)N1CCN(c2cccc(Cl)c2)CC1,-12,18,6,·,65*,-6
c1ccc(Nc2ccccc2Nc2ccccn2)nc1,-3,2,0,15,5,·
O=C(O)c1cccc([N+](=O)[O-])c1C(=O)Nc1nc2ccccc2s1,-11,10,2,-14,-23,·
O=[N+]([O-])c1ccc(-c2ccc(/C=N/Nc3nc(N4CCCC4)nc(N4CCCC4)n3)o2)cc1,i,40,-1,10,-3,·
O=C(c1ccc(CS(=O)c2ccccc2Cl)o1)N1CCN(c2ccccc2)CC1 (centres undefined),-7,56*,6,-9,-6,0
Cc1ccnc(NC(=O)c2cc3ccccc3o2)c1,-19,75*,0,2,77*,14
CC(C)CC#Cc1ccc([C@@H]2[C@@H](CO)N3CCCCN(C(=O)NC4CCCC4)C[C@H]23)cc1,27,4,9.8*,-21,10,-12
